Source: PubChem BioAssay (NCI)
This is part of a sample that, as a whole, favours compounds with a hit. Of some 83,000 tested, about 20% had one in any assay.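 The test compound was applied at a single concentration to cells in 96-well plates for 48 hours, and percent growth was recorded.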 Unmarked numbers belong to inactive results. The source made the active and inactive calls. Rule for the calls: active = growth percent below 10; inactive = the rest.

System: RPMI-8226 leukemia
Assay: NCI-60 one-dose screen, 48 h (100 = growth as untreated, 0 = no growth, -100 = all killed)
Settings: 10 µM unless noted

Compound | growth
Fc1cccc(CNc2nc(SCCN3CCOCC3)nc3c2cnn3CC(Cl)c2ccc(Br)cc2)c1 (stereo unspecified) | 2.98% (active)
O=C(Nc1nc2ccc([N+](=O)[O-])cc2s1)Nc1ccc(Cl)cc1Cl | 23.5%
Nc1nnc(CS(=O)(=O)c2ccccc2)s1 | 103%
CCCCCCCCc1ccc(C(=O)Nc2ccc(C)cc2C(=O)O)cc1 | 63.5%
COc1ccc2c(c1)c(-c1cc(N)n3nc(-c4c[nH]c5ccccc45)cc3n1)cn2C | -9.07% (active)
Clc1ccc(CNc2nc(SCCN3CCOCC3)nc3c2cnn3CC(Cl)c2ccc(Br)cc2)cc1 (stereo unspecified) | 1.89% (active)
CCC(=O)c1cc(C(=O)OC)c2ccc3c4ccccc4ccc3n12 | 84.9%
Nc1cc(-c2c[nH]c3ccc(Cl)cc23)nc2cc(-c3c[nH]c4ccccc34)nn12 | 0.472% (active)
CCCCNc1ccc2c3c(cccc13)C(=O)N(NCC(O)COc1ccc3c(C)cc(=O)oc3c1)C2=O (stereo unspecified) | 69.3%
O=C(OCCOCCO)N(c1cccc(Br)c1)c1nc(SCCN2CCOCC2)nc2c1cnn2CC(Cl)c1ccc(Br)cc1 (stereo unspecified) | -25.7% (active)
CCN1C(=O)N(CC)C2NNC(Sc3c(C(=O)O)c4ccccc4n(CC(C)C)c3=O)=NC21 (stereo unspecified) | 8.29% (active)
CCN1C(=O)N(CC)C2NNC(Sc3c(C(=O)O)c4ccccc4n(CCC(C)C)c3=O)=NC21 (stereo unspecified) | 10.3%
COc1ccc(C(=O)c2cc(C(C)=O)c3c(C)cc(C)cn23)cc1 | 67.7%
O=C(N/N=C/c1ccc(Cl)cc1)c1ccc(OCc2nc3ccc(Cl)cc3[nH]2)cc1 | 40.3%
COC(=O)c1cc(C(=O)C(Br)Br)n2c1ccc1c3ccccc3ccc12 | 54.6%
O=C(Nc1nc2ccccc2s1)Nc1ccccc1Cl | 91.9%
Oc1ccc(Cl)c(Nc2ncnc3c2cnn3CC(Cl)c2ccc(Br)cc2)c1 (stereo unspecified) | 52.3%
ClC(Cn1ncc2c(Nc3cccc(Br)c3)nc(SCCN3CCOCC3)nc21)c1ccc(Br)cc1 (stereo unspecified) | 1.13% (active)
Nc1cc(-c2c[nH]c3ccc(F)cc23)nc2cc(-c3c[nH]c4ccccc34)nn12 | -1.51% (active)

Compound | growth
O=C1Nc2cc(-c3ccc(NS(=O)(=O)c4ccc(F)c(Cl)c4)cc3)ccc2/C1=C/c1ccc[nH]1 | 21.4%
O=C1CCC(N2C(=O)c3cccc(NCCOCCOCCOCCC(=O)NCCCC(=O)NC(c4ccc5c(c4)OCO5)c4cc(Cl)c5cccnc5c4O)c3C2=O)C(=O)C1 (stereo unspecified) | 16.1%
Cn1cc(-c2cc3nc(-c4c[nH]c5ccccc45)cc(N)n3n2)c2ccccc21 | -21.9% (active)
CN1C(=O)C(O)(CC(=O)c2cc3ccccc3oc2=O)c2ccccc21 (stereo unspecified) | 97.6%
COc1ccc(Nc2nnc(-c3c[nH]c4ccccc34)o2)cc1 | 32.5%
Cc1cccc(C)c1Nc1nnc(-c2c[nH]c3ccccc23)o1 | 86%
Cc1ccc(O)cc1Nc1nc(SCCN2CCOCC2)nc2c1cnn2CC(Cl)c1ccc(Br)cc1 (stereo unspecified) | 16.8%
Fc1ccccc1CNc1nc(SCCN2CCOCC2)nc2c1cnn2CC(Cl)c1ccc(Br)cc1 (stereo unspecified) | -6.83% (active)
COC(=O)c1cc(C(=O)CBr)n2c1ccc1c3ccccc3ccc12 | 38.7%
Oc1ccc(F)c(Nc2nc(SCCN3CCOCC3)nc3c2cnn3CC(Cl)c2ccc(Br)cc2)c1 (stereo unspecified) | 1.15% (active)
COC(=O)c1c(C(=O)OC)c2ccc3c4ccccc4ccc3n2c1C(=O)C(C)Br (stereo unspecified) | 3.26% (active)
Cc1nn(-c2ccccc2)c2nc(C)n(C(=O)N/N=C/c3cccc([N+](=O)[O-])c3)c(=O)c12 | 94%
COc1c2c(c(Br)c3c1C(CCc1ccccc1)N(C)CC3)OCO2 (stereo unspecified) | 16.7%
COc1ccc2[nH]cc(-c3cc(N)n4nc(-c5c[nH]c6ccccc56)cc4n3)c2c1 | -11.5% (active)
CC(C)(C)C(=O)C1CC(C#N)=C2C=Cc3c(ccc4ccccc34)N21 (stereo unspecified) | 75%
Oc1ccc(Cl)c(Nc2nc(SCCN3CCOCC3)nc3c2cnn3CC(Cl)c2ccc(Br)cc2)c1 (stereo unspecified) | 19.2%
Fc1ccc(F)c(CNc2nc(SCCN3CCOCC3)nc3c2cnn3CC(Cl)c2ccc(Br)cc2)c1 (stereo unspecified) | 2.73% (active)
CN1CCN(C(=O)Oc2cc3c(c4ccccc24)[C@H](CCl)CN3C(=O)c2cc3cc(OCCCN4CCC4)ccc3[nH]2)[C@H]2CSSC[C@H]21 | -31.2% (active)
Nc1nc(-c2ccccc2)c(N=Nc2ccc(Cl)cc2Cl)s1 | 7.32% (active)

System: OVCAR-8 ovarian
Assay: as above
Settings: 10 µM unless noted

Compound | growth
Fc1cccc(CNc2nc(SCCN3CCOCC3)nc3c2cnn3CC(Cl)c2ccc(Br)cc2)c1 (stereo unspecified) | 32.6%
O=C(Nc1nc2ccc([N+](=O)[O-])cc2s1)Nc1ccc(Cl)cc1Cl | 48.4%
Nc1nnc(CS(=O)(=O)c2ccccc2)s1 | 97.4%
CCCCCCCCc1ccc(C(=O)Nc2ccc(C)cc2C(=O)O)cc1 | 94.1%
COc1ccc2c(c1)c(-c1cc(N)n3nc(-c4c[nH]c5ccccc45)cc3n1)cn2C | -74.7% (active)
Clc1ccc(CNc2nc(SCCN3CCOCC3)nc3c2cnn3CC(Cl)c2ccc(Br)cc2)cc1 (stereo unspecified) | 44.3%
CCC(=O)c1cc(C(=O)OC)c2ccc3c4ccccc4ccc3n12 | 71.5%
Nc1cc(-c2c[nH]c3ccc(Cl)cc23)nc2cc(-c3c[nH]c4ccccc34)nn12 | -4.93% (active)
CCCCNc1ccc2c3c(cccc13)C(=O)N(NCC(O)COc1ccc3c(C)cc(=O)oc3c1)C2=O (stereo unspecified) | 91.2%
O=C(OCCOCCO)N(c1cccc(Br)c1)c1nc(SCCN2CCOCC2)nc2c1cnn2CC(Cl)c1ccc(Br)cc1 (stereo unspecified) | 19.6%
CCN1C(=O)N(CC)C2NNC(Sc3c(C(=O)O)c4ccccc4n(CC(C)C)c3=O)=NC21 (stereo unspecified) | 11.8%
CCN1C(=O)N(CC)C2NNC(Sc3c(C(=O)O)c4ccccc4n(CCC(C)C)c3=O)=NC21 (stereo unspecified) | 5.92% (active)
COc1ccc(C(=O)c2cc(C(C)=O)c3c(C)cc(C)cn23)cc1 | 18.4%
O=C(N/N=C/c1ccc(Cl)cc1)c1ccc(OCc2nc3ccc(Cl)cc3[nH]2)cc1 | -12.1% (active)
COC(=O)c1cc(C(=O)C(Br)Br)n2c1ccc1c3ccccc3ccc12 | 38.6%
O=C(Nc1nc2ccccc2s1)Nc1ccccc1Cl | 48.5%
Oc1ccc(Cl)c(Nc2ncnc3c2cnn3CC(Cl)c2ccc(Br)cc2)c1 (stereo unspecified) | 54.9%
ClC(Cn1ncc2c(Nc3cccc(Br)c3)nc(SCCN3CCOCC3)nc21)c1ccc(Br)cc1 (stereo unspecified) | 10.2%
Nc1cc(-c2c[nH]c3ccc(F)cc23)nc2cc(-c3c[nH]c4ccccc34)nn12 | 4.46% (active)

Compound | growth
O=C1Nc2cc(-c3ccc(NS(=O)(=O)c4ccc(F)c(Cl)c4)cc3)ccc2/C1=C/c1ccc[nH]1 | 34.9%
O=C1CCC(N2C(=O)c3cccc(NCCOCCOCCOCCC(=O)NCCCC(=O)NC(c4ccc5c(c4)OCO5)c4cc(Cl)c5cccnc5c4O)c3C2=O)C(=O)C1 (stereo unspecified) | 32.7%
Cn1cc(-c2cc3nc(-c4c[nH]c5ccccc45)cc(N)n3n2)c2ccccc21 | -73.6% (active)
CN1C(=O)C(O)(CC(=O)c2cc3ccccc3oc2=O)c2ccccc21 (stereo unspecified) | 107%
COc1ccc(Nc2nnc(-c3c[nH]c4ccccc34)o2)cc1 | 86.2%
Cc1cccc(C)c1Nc1nnc(-c2c[nH]c3ccccc23)o1 | 101%
Cc1ccc(O)cc1Nc1nc(SCCN2CCOCC2)nc2c1cnn2CC(Cl)c1ccc(Br)cc1 (stereo unspecified) | 20.7%
Fc1ccccc1CNc1nc(SCCN2CCOCC2)nc2c1cnn2CC(Cl)c1ccc(Br)cc1 (stereo unspecified) | 43.8%
COC(=O)c1cc(C(=O)CBr)n2c1ccc1c3ccccc3ccc12 | 31.3%
Oc1ccc(F)c(Nc2nc(SCCN3CCOCC3)nc3c2cnn3CC(Cl)c2ccc(Br)cc2)c1 (stereo unspecified) | 20.2%
COC(=O)c1c(C(=O)OC)c2ccc3c4ccccc4ccc3n2c1C(=O)C(C)Br (stereo unspecified) | 15.6%
Cc1nn(-c2ccccc2)c2nc(C)n(C(=O)N/N=C/c3cccc([N+](=O)[O-])c3)c(=O)c12 | 94.5%
COc1c2c(c(Br)c3c1C(CCc1ccccc1)N(C)CC3)OCO2 (stereo unspecified) | 48.4%
COc1ccc2[nH]cc(-c3cc(N)n4nc(-c5c[nH]c6ccccc56)cc4n3)c2c1 | -43.9% (active)
CC(C)(C)C(=O)C1CC(C#N)=C2C=Cc3c(ccc4ccccc34)N21 (stereo unspecified) | 71.2%
Oc1ccc(Cl)c(Nc2nc(SCCN3CCOCC3)nc3c2cnn3CC(Cl)c2ccc(Br)cc2)c1 (stereo unspecified) | 16.5%
Fc1ccc(F)c(CNc2nc(SCCN3CCOCC3)nc3c2cnn3CC(Cl)c2ccc(Br)cc2)c1 (stereo unspecified) | 31.9%
CN1CCN(C(=O)Oc2cc3c(c4ccccc24)[C@H](CCl)CN3C(=O)c2cc3cc(OCCCN4CCC4)ccc3[nH]2)[C@H]2CSSC[C@H]21 | -13.1% (active)
Nc1nc(-c2ccccc2)c(N=Nc2ccc(Cl)cc2Cl)s1 | 12.1%
